The source of these data is PubChem BioAssay (Tox21).

Several values for one entry are separate records, joined by “and”; a condition that tells them apart may be missing. Equal values may be shown once. Records with an inconclusive call do not appear. Activity calls are given as the source filed them. Unless noted, the call rests on the fitted dose curve.

Assay [1] is described as follows: Nuclear factor erythroid 2-related factor 2/antioxidant responsive element (Nrf2/ARE) small molecule agonists: qHTS cell viability counter screen in human keratinocytes (AID 1919968; active means well fitted curve in the direction sought with a large enough effect in the repeat runs; an effect the other way counts as inactive or inconclusive; further: nearly all actives have a fitted effect of over 55% in size). A digest of the protocol: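 CellTiter-Fluor fluorescence, read 1 h after reagent, gave viability in the same wells as the ARE-luciferase assay. KeratinoSens cells (1,500/well) had 23 h compound exposure at 37 C/5% CO2 following 5 h plating.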
On the technique in general: In qHTS, concentration-response curves come from the screen itself.

The nature of assay [2]: Nuclear factor erythroid 2-related factor 2/antioxidant responsive element (Nrf2/ARE) small molecule agonists: luciferase reporter gene qHTS assay in human keratinocytes (AID 1919969). Further: nearly all actives have a fitted effect of over 35% in size. Further: potency means the concentration at half of the fitted maximal effect. Background: A reporter such as luciferase makes a cellular process visible.
Assay [3] deals with KiSS-1 receptor (Homo sapiens) (UniProt Q969F8). Nature of the assay: Human kisspeptin (KISS1R) small molecule agonists, calcium flux assay in KISS1R-HEK293 cells (AID 1920064; active means well fitted curve in the direction sought with a large enough effect in the repeat runs; an effect the other way counts as inactive or inconclusive). A digest of the protocol:
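Agonist mode: intracellular calcium rise tracked at 1 s intervals over 3 min (480/540 nm) immediately after compound addition to dye-loaded KISS1R-HEK293 stable cells. Each compound tested at 15 concentrations in triplicate.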
For orientation: Calcium assays in cells follow changes in intracellular calcium, usually with a dye or a luminescent sensor.

The nature of assay [4]: G protein-coupled receptor (GPCR) small molecule agonists, calcium flux assay: HEK293 wild type cell line counter screen (AID 1920065). In a few lines:
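Calcium flux counter screen: compound added in agonist mode at 15 concentrations in triplicate to dye-loaded parental HEK293 cells. Fluorescence (480/540) read kinetically for 3 min; ATP served as positive control.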

Assay [5] is described as follows: p53 small molecule agonists, cell-based qHTS assay with rat liver microsomes (AID 1963578). A digest of the protocol:
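Metabolic activation by rat liver microsomes and NADPH, each 0.5 mg/mL final, added right after compounds to p53RE-bla reporter cells (4,000/well, plated 5 h earlier). 16 h at 37 C, then LiveBLAzer substrate for 2 h at room temperature in the dark; fluorescence read-out.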

Assay [6] can be described thus: p53 small molecule agonists, cell-based qHTS assay with human liver microsomes: qHTS cell viability counter screen (AID 1963579). Further: nearly all actives have a fitted effect of over 45% in size. A digest of the protocol: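 Metabolic activation used human liver microsomes and NADPH, both 0.5 mg/mL final, over 16 hours at 37 C on p53RE-bla cells (4,000/well). Cytotoxicity measured by CellTiter-Glo luminescence, 30 min at room temperature.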

The nature of assay [7]: p53 small molecule agonists, cell-based qHTS assay with rat liver microsomes: qHTS cell viability counter screen (AID 1963580). Further: nearly all actives have a fitted effect of over 45% in size. A digest of the protocol:
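Cytotoxicity counter screen: intracellular ATP read by CellTiter-Glo luminescence in the p53 reporter wells. HCT-116 p53RE-bla cells were treated for 16 h at 37 C alongside rat liver microsomes and NADPH, each 0.5 mg/mL final.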

Assay [8] in a line: p53 small molecule agonists, cell-based qHTS assay: qHTS cell viability counter screen (AID 1963581). Further: nearly all actives have a fitted effect of over 45% in size. A digest of the protocol:
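Counter screen read by CellTiter-Glo luminescence (ATP content, 30 min at room temperature), run in the same wells as the beta-lactamase reporter read. HCT-116 p53RE-bla cells saw compounds for 16 h at 37 C.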

Assay [9] in a line: p53 small molecule agonists, cell-based qHTS assay (AID 1963582; active means well fitted activation curve with a large enough effect in the signal ratio in the repeat runs, not every such curve was filed as active; the % refers to the signal ratio). A digest of the protocol: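 Read-out is beta-lactamase FRET fluorescence after 2 h at room temperature with LiveBLAzer B/G substrate. p53 response element-bla cells were treated 16 h at 37 C with compounds in DMSO, added 5 h after seeding.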
The target of assay [10] is 5-hydroxytryptamine receptor 2A (Homo sapiens) (UniProt P28223). Briefly: 5-hydroxytryptamine receptor 2A (HTR2A) small molecule antagonists, cell-based qHTS assay (AID 1963586). Further: nearly all actives have a fitted effect of over 45% in size. A digest of the protocol: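 CHO cells stably expressing human HTR2A were plated for 18 h at 37 C, then loaded with calcium dye for 1 h. Compounds were preincubated 5 min at room temperature before DOI (4 nM solution) was added. Kinetic fluorescence was read for 3 min.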

For assay [11] the target is unchanged. Nature of the assay: 5-hydroxytryptamine receptor 2A (HTR2A) small molecule agonists, cell-based qHTS assay (AID 1963587). Further: nearly all actives have a fitted effect of over 30% in size. A digest of the protocol: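 Kinetic calcium-flux fluorescence (2 min, 1 sec intervals) after compound addition in agonist mode. HTR2A-CHO cells were cultured 18 h, then dye-loaded 1 h at 37 C.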
Assay [12] concerns the target Muscarinic acetylcholine receptor M1 (Homo sapiens) (UniProt P11229). Nature of the assay: Cholinergic receptor muscarinic 1 (CHRM1) small molecule antagonists, cell-based qHTS assay (AID 1963588). Further: nearly all actives have a fitted effect of over 40% in size. A digest of the protocol: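 Compounds were tested at 15 concentrations in three independent runs. Dye-loaded CHRM1-CHO cells were exposed 5 min at room temperature before stimulation by acetylcholine added at 50nM. Intracellular calcium was read kinetically on FDSS for 3 min.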

The target is the same in assay [13]. Nature of the assay: Cholinergic receptor muscarinic 1 (CHRM1) small molecule agonists, cell-based qHTS assay (AID 1963589). Further: nearly all actives have a fitted effect of over 35% in size. In a few lines:
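Agonist-mode calcium-flux screen: compounds at 15 concentrations, three independent runs, were pin-transferred onto dye-loaded human CHRM1-CHO cells. Fluorescence was then recorded kinetically every second over minutes.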

Assay [14] is described as follows: cAMP Responsive Elements (CRE) small molecule agonists, cell-based qHTS assay (AID 1963590). A digest of the protocol: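 Agonist mode: compound added to CRE-bla HEK 293T cells (2,000/well, 18 h after plating) for 3 h at 37 C/5% CO2. Reporter activity detected via FRET beta-lactamase substrate, 2 h room-temperature loading.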
A short description of assay [15]: cAMP Responsive Elements (CRE) small molecule antagonists, cell-based qHTS assay (AID 1963591; active means well fitted inhibition curve with a large enough effect in the signal ratio in the repeat runs, not every such curve was filed as active; the % refers to the signal ratio). A digest of the protocol: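 Antagonist mode: compounds are added alongside the adenylyl cyclase activator NKH477 (0.25 uM final) to CRE-bla HEK293T cells for 3 h. LiveBLAzer FRET substrate, 2 h at room temperature, reports bla expression.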
Assay [16] deals with Beta-2 adrenergic receptor (Homo sapiens) (UniProt P07550). Nature of the assay: Adrenergic beta2 receptor (ADRB2) small molecule antagonists, cell-based qHTS assay (AID 1963592). Further: series mostly up to about 92 µM; nearly all actives have a fitted effect of over 50% in size. A digest of the protocol:
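Assay format: CHO-ADRB2 cells, 18-20hr seeding at 37C/5% CO2, then compound plus 1nM isoproterenol agonist mix for 0.5hr RT. Homogeneous time-resolved fluorescence cAMP detection after 1hr, expressed as 665/615 nm ratio.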

Assay [17] has the same target. Briefly: Adrenergic beta2 receptor (ADRB2) small molecule agonists, cell-based qHTS assay (AID 1963593).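 Further: CHO cells stably overexpressing human ADRB2.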 In a few lines: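 CHO cells stably over-expressing ADRB2 were plated overnight at 37C, then dosed with compounds plus a stimulation mix containing 100uM IBMX and 25uM Ro-20-1724 for 0.5hr at room temperature. cAMP was measured by HTRF competition, 1hr.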
The target in assay [18] is D(2) dopamine receptor (Homo sapiens) (UniProt P14416). Nature of the assay: Dopamine D2 receptor (DRD2) small molecule agonists, cell-based qHTS assay (AID 1963594). Further: nearly all actives have a fitted effect of over 35% in size. In a few lines:
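cAMP accumulation in DRD2-HEK293 cells measured by HTRF after 1 h detection; compounds added 10 min before NKH477 (200nM […]) forskolin-analogue stimulation, 30 min at room temperature, with Ro20-1724 present at 0.1 mM final.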

Assay [19] shares this target. Nature of the assay: Dopamine D2 receptor (DRD2) small molecule antagonists, cell-based qHTS assay (AID 1963595; active means well fitted inhibition curve with a large enough effect in the signal ratio in the repeat runs, with a control signal flat; the % refers to the signal ratio). In a few lines:
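Cells were plated and grown for 24 h at 37 °C. Ro20-1724 (0.1 mM final) went in first, then compound for 10 min. NKH477 (200 nM) with quinpirole (12 nM) followed for 30 min at RT, then HTRF detection reagents for 1 h.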

Assay [20] is described as follows: p53 small molecule agonists, cell-based qHTS assay with human liver microsomes (AID 1963577).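 Further: p53 response element beta-lactamase reporter cells with liver microsomes plus NADPH.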 A digest of the protocol:
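With metabolic activation: human liver microsomes (0.5 mg/mL final) plus NADPH (0.5 mg/mL final) added alongside compounds to p53RE-bla cells; 16 h 37 C exposure; beta-lactamase read by LiveBLAzer fluorescence.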

Beta-2 adrenergic receptor (Homo sapiens), sequence (P07550 whole entry, looked up): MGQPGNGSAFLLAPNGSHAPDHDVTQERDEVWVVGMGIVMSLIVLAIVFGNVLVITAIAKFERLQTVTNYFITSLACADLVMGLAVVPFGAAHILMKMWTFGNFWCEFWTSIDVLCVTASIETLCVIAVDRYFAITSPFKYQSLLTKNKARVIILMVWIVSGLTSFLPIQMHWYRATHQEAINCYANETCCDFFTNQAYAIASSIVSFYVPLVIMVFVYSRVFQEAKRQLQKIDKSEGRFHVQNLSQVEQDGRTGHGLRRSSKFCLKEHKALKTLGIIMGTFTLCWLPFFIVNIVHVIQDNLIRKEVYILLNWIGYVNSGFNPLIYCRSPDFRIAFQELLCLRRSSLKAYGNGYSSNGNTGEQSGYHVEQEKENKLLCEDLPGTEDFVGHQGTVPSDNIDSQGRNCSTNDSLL
5-hydroxytryptamine receptor 2A (Homo sapiens), sequence (P28223 whole entry, looked up): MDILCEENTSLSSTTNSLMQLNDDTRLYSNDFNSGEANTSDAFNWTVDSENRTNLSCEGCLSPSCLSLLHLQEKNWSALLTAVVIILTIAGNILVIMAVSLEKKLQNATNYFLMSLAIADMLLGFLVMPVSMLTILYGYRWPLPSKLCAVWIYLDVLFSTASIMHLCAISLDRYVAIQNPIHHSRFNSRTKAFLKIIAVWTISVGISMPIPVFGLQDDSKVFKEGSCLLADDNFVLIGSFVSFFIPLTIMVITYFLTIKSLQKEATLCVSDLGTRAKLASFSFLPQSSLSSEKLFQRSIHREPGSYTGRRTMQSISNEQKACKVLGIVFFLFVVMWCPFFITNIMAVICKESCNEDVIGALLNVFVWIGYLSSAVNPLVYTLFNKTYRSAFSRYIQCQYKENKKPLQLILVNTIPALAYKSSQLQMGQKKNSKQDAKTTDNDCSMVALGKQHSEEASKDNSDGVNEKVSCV
KiSS-1 receptor (Homo sapiens), sequence (Q969F8 whole entry, looked up): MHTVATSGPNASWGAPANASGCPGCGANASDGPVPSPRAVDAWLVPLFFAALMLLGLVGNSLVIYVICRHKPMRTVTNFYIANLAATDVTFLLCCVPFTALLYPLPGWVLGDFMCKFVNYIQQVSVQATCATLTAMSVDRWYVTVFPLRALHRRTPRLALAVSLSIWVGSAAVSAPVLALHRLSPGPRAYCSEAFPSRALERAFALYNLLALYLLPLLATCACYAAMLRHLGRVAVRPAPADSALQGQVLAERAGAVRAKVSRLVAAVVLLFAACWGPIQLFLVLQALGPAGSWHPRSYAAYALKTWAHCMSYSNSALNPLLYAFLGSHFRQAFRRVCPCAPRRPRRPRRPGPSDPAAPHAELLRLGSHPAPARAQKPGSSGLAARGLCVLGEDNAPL
Muscarinic acetylcholine receptor M1 (Homo sapiens), sequence (P11229 whole entry, looked up): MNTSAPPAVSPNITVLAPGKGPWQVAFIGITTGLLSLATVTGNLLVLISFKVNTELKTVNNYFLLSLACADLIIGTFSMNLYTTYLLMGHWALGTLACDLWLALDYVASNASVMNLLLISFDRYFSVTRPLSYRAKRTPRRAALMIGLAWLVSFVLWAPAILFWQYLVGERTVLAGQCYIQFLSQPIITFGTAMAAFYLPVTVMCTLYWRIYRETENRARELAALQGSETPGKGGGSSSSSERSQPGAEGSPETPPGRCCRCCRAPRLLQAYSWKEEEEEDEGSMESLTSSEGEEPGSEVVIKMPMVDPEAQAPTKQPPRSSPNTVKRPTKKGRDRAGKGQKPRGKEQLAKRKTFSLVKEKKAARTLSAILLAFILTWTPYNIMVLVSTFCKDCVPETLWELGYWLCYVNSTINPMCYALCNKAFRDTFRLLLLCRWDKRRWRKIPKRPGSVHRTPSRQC
D(2) dopamine receptor (Homo sapiens), sequence (P14416 whole entry, looked up): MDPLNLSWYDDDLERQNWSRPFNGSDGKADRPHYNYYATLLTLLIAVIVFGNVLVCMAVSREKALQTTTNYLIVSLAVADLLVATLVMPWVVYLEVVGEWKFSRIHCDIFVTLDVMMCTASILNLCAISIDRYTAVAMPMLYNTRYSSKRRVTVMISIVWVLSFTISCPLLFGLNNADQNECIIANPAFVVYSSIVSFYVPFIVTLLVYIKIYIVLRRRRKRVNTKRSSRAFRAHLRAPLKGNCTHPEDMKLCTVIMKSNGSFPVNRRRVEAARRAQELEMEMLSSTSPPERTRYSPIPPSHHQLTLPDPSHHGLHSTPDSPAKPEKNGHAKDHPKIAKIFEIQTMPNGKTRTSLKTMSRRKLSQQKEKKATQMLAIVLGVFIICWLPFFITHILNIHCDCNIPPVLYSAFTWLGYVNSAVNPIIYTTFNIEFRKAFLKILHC

With `O=C(OCCOCCO)c1ccccc1Nc1cccc(C(F)(F)F)c1`, the Potency entry in assay [1], in assay [2], in assay [3], in [4], in [5] and in assay [6] was “inactive” in each case. The Potency result in [7], in assay [8], in assay [9], in assay [10], in [11] and in [12] was “inactive” each time. Further, the Potency entry in assay [13], in [14], in assay [15], in assay [16], in assay [17] and in [18] was “inactive” each time. Besides, in assay [19], the Potency entry is “inactive”.
Turning to `N=C(N=C(N)N)N1CCOCC1`, the Potency entry in [1], in assay [2], in assay [3], in assay [4], in assay [20] and in assay [6] was “inactive” each time. The Potency entry in assay [7], in assay [8], in assay [9], in assay [10], in [11] and in assay [12] was “inactive” each time. Moreover, the Potency entry in assay [13], in assay [14], in assay [15], in assay [16], in assay [17] and in assay [18] was “inactive” each time.
Regarding `CO[Si](C)(C)OC`, the Potency result in [1], in assay [2], in [3], in assay [4], in [20] and in assay [5] was “inactive” throughout. Besides, the Potency entry in assay [6], in assay [7], in assay [9], in [10], in assay [11] and in assay [12] was “inactive” each time. For the same compound, the Potency result in [13], in assay [14], in [15], in assay [16], in assay [17] and in assay [19] was “inactive” throughout.
On to `N#Cc1cc(NC(=O)C(=O)O)c(Cl)c(NC(=O)C(=O)O)c1`, for which the Potency result in assay [1], in [2], in [3], in [4], in assay [20] and in assay [5] was “inactive” each time. The Potency result in assay [6], in assay [8], in [9], in assay [10], in assay [11] and in assay [12] was “inactive” each time. In addition, the Potency result in [13], in assay [14], in assay [16], in assay [18] and in [19] was “inactive” in each case.
Take `CC(=O)OC[C@H]1O[C@@H](OC(C)=O)[C@H](OC(C)=O)[C@@H]1OC(C)=O`: the Potency result in assay [1], in [2], in assay [3], in [4], in assay [20] and in assay [5] was “inactive” throughout. Besides, the Potency entry in assay [7], in assay [8], in assay [9], in [10], in assay [11] and in [12] was “inactive” each time. The Potency result in assay [13], in assay [14], in assay [15], in assay [16], in assay [17] and in [18] was “inactive” throughout. The Potency result in [19] is “inactive”.
As to `CC(C)(C)c1ccc(O)c(O)c1`, the Potency result in [1], in assay [3], in [4], in [5], in assay [7] and in [8] was “inactive” each time. In addition, the Potency result in assay [10], in [11], in assay [12], in assay [13], in assay [14] and in assay [15] was “inactive” throughout. In addition, the Potency entry in assay [16] and in [18] was “inactive” each time. In addition, the Potency in assay [2] is 63.2 µM (active) and 8.63 µM (active).
For `COc1ccc(OC)c(C(O)CNC(=O)CN)c1` (stereo unspecified), the Potency result in [1], in [2], in [3], in [4], in [8] and in assay [9] was “inactive” throughout. The Potency result in [10], in assay [11], in assay [12], in assay [13], in assay [15] and in [16] was “inactive” throughout. Further, the Potency entry in assay [17], in assay [18] and in assay [19] was “inactive” in each case.
